Drawing on PubChem BioAssay, this text covers composite z-score and z-score for 16 compounds.

Experiment [1] is described as follows: compounds binding Alexa647 anti-His antibody – biochemical, small-molecule microarray, 635 nm fluorescence, artefact control for SMM control protein annotation, primary screen (AID 1128).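 Note: score merges feature fluorescence with signal-to-noise for each printed compound spot.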 Particulars: higher = more signal.
Experiment [2] relates to Human papillomavirus type 1a E7 protein (residues 1-88). The experiment is described as follows: HPV1a E7 small-molecule binders, primary screen, biochemical, small-molecule microarray, residues 1-88, 635 nm (AID 1129). Particulars: small-molecule microarray binding, fluorescence 635 nm; higher = more signal.
Experiment [3] concerns the target Focal adhesion kinase 1 (Homo sapiens) (UniProt Q05397). In words: PTK2 protein binding on printed compound slides – biochemical, small-molecule microarray, 635/667 nm fluorescence, BSA, DTT, primary screen (AID 1130).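 Note: composite of spot emission at 667 nm and signal to noise over triplicate slides.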 Particulars: 635 nm fluorescence, higher = more signal.
Experiment [4] has as its system Fibrinogen (Alexa647-labelled). In words: Alexa647-fibrinogen binding to printed small molecules – biochemical, small-molecule microarray, 635/667 nm fluorescence, artefact control for SMM control-protein annotation, profiling panel (AID 1131).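 Note: z-score merges 667 nm fluorescence with per-spot signal-to-noise over triplicate slides.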 The note with it: fibrinogen-A647 binding fluorescence, higher = more signal.
For experiment [5], the target named is Follistatin (Homo sapiens) (UniProt P19883). The experiment is described as follows: FST protein binding to printed compounds – biochemical, small-molecule microarray, 635/667 nm fluorescence, primary screen (AID 1132). Particulars: 635 nm fluorescence, higher = more signal.
Sequence of Follistatin (Homo sapiens) (P19883 whole entry, looked up): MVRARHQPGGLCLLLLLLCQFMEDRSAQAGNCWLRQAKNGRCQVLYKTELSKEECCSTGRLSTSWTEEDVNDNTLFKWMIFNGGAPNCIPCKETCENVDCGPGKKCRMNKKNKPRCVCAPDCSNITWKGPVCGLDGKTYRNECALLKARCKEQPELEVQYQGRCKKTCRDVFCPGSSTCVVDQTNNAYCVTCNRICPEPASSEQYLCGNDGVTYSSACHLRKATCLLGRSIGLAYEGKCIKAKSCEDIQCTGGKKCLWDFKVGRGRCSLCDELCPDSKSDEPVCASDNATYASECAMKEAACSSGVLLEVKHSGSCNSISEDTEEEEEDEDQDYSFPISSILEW
For experiment [6], the target named is Fibroblast growth factor 2 (Homo sapiens) (UniProt P09038). The experiment is described as follows: basic fibroblast growth factor binding to printed compounds – biochemical, small-molecule microarray, 635/667 nm fluorescence, primary screen (AID 1133). The note with it: FGF2, fluorescence 635/667, higher = more signal.
Sequence of Fibroblast growth factor 2 (Homo sapiens) (P09038 whole entry, looked up): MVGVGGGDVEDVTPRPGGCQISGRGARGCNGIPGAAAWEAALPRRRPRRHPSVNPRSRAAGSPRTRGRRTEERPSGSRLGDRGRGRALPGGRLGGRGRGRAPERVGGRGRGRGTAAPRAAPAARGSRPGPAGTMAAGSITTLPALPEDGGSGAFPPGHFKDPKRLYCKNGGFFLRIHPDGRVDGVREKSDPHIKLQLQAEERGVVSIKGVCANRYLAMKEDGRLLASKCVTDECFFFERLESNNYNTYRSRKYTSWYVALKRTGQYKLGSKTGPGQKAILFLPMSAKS
Experiment [7] in a line: JC-1 mitochondrial potential readout, lung cancer cells – cell-based, A549, JC-1 fluorescence, basal, 24 h, 100 nL, profiling panel (AID 1138).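 Note: A549 lung adenocarcinoma cells under basal conditions with no added stimulus; test concentration not given here.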 Particulars: higher = more signal.
For a further experiment, the system named is Lefty1. The experiment is described as follows: Lefty1 protein binding to printed compounds – biochemical, small-molecule microarray, 635/667 nm fluorescence, primary screen (AID 1139). The note with it: fluorescence 635/667, higher = more signal.
Experiment [8] concerns wheat germ agglutinin (Triticum aestivum), Alexa647-labelled. In words: Alexa647-WGA lectin binding to printed small molecules – biochemical, small-molecule microarray, 635/667 nm fluorescence, artefact control for SMM control-protein annotation, profiling panel (AID 1140).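 Note: score merges 667 nm feature emission with signal to noise over triplicate slides.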 The note with it: WGA-A647 binding, 635 nm fluorescence, higher = more signal.
Experiment [9] addresses Luciferin 4-monooxygenase (Photinus pyralis) (UniProt P08659). In words: inhibition of purified Photinus pyralis luciferase – biochemical, luminescence, purified enzyme, 2006 set, primary screen (AID 1141).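 Note: cell-free assay with purified firefly luciferase at 100 ng per well in PBS; test concentration not given here.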 The note with it: purified firefly luciferase, SteadyGlo luminescence, 30 min; higher = more signal, called active from +8 up or from −8 down.

Activity calls are given as the source filed them.

Sequence of Luciferin 4-monooxygenase (Photinus pyralis) (P08659 whole entry, looked up): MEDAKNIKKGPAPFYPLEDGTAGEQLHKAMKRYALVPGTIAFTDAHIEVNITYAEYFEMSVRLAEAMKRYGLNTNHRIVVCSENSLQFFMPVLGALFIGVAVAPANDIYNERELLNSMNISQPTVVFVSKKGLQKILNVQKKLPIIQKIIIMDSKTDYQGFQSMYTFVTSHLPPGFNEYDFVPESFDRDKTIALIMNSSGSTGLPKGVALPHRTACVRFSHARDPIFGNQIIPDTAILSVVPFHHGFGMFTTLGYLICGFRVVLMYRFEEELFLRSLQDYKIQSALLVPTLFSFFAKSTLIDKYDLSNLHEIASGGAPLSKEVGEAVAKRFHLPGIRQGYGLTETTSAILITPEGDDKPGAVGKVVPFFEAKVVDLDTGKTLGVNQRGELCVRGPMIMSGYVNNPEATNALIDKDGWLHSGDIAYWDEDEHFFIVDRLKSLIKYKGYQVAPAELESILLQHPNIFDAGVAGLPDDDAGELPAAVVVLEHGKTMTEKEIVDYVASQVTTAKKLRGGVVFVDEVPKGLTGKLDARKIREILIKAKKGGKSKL
Sequence of Focal adhesion kinase 1 (Homo sapiens) (Q05397 whole entry, looked up): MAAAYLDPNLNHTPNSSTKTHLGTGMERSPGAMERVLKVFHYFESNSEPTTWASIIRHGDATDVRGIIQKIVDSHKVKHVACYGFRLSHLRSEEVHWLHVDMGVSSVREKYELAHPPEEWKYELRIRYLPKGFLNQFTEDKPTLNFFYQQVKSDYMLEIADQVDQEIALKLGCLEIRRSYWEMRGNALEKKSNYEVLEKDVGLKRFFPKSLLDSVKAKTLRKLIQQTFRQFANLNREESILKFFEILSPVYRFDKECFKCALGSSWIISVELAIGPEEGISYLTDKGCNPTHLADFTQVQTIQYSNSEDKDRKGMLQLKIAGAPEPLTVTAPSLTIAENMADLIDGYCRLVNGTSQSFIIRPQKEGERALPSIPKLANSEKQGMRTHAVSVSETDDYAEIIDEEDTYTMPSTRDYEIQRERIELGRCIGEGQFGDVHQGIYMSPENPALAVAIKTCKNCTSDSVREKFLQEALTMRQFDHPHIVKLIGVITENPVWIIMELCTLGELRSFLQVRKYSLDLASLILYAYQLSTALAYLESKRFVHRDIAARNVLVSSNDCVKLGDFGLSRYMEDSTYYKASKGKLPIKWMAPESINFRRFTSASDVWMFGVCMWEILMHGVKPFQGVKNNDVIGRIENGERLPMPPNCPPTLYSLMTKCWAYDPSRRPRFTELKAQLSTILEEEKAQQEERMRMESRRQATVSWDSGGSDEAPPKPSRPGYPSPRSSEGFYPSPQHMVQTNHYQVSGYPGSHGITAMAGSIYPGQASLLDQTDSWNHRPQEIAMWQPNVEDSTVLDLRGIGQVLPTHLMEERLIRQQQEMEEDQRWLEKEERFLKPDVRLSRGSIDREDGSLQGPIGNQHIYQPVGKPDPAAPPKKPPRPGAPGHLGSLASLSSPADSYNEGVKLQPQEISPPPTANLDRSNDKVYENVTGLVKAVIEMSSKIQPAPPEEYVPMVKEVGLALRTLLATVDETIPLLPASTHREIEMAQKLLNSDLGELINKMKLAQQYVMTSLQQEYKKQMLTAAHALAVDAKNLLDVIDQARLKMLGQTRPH

Consider `COC(=O)C(CC#Cc1ccc2c(c1)[C@]1(C(=O)N2)[C@H](C(=O)O)[C@H]2C(=O)O[C@H](c3ccccc3)[C@H](c3ccccc3)N2[C@@H]1c1ccc(O)cc1)C(=O)OC`, for which the composite z-score in experiment [1] was 1.54; in experiment [2], -0.133; in [3], -0.13; in [4] it was -0.422; in experiment [5] it was -0.0501; in experiment [6], -0.328. The values for the composite z-score (in the experiment with Lefty1; in experiment [8]) were -0.574 and -0.163, respectively. Also, the z-score in [7] was -0.573; in experiment [9] it was 0.217 (inactive).
Regarding `COCCOC(=O)N1C(=O)[C@@]2(c3cc(C#CC4(O)CCCCCC4)ccc31)[C@H](c1ccc(O)cc1)N1[C@H](c3ccccc3)[C@H](c3ccccc3)OC(=O)[C@H]1[C@@H]2C(=O)Nc1nc2ccccc2s1`, the composite z-score was 0.84 in experiment [1]; 1.19 in [2]; 0.482 in experiment [3]; 0.97 in experiment [4]; 1.18 in [5]; 1.05 in experiment [6]. Also, the composite z-score in the experiment on Lefty1 stood at 0.562; in experiment [8] it was 0.227. For the same compound, the figures for the z-score in experiment [7] and in experiment [9] were -1.85 and -0.715 (inactive), respectively.
As for `C=C(COC)/C(=C/C[C@@H](OC(C)=O)c1ccc(OCCO)cc1)c1cc(C(=O)OC)ccc1OC`, the composite z-score in [1] is 0.531; in [2], 1.21; in experiment [3], 0.481; in experiment [4], -0.367; in [5], 1.25; in [6] it was 1.5. In addition, the composite z-score with Lefty1 came out at 1.19; in experiment [8], 0.195. In addition, the z-score in experiment [7] was 0.371; in experiment [9], -0.371 (inactive).
On to `C=CCOC(=O)[C@@H]1[C@H]2C(=O)O[C@H](c3ccccc3)[C@H](c3ccccc3)N2[C@H](c2ccc(OCCOC(=O)[C@@H]3C[C@@H]4C(=O)N[C@@H](Cc5ccccc5)C(=O)N4[C@@H]3c3ccc(O)cc3)cc2)[C@@]12C(=O)Nc1ccc(I)cc12`, for which the composite z-score was found to be 1.11 in [1]; 0.947 in [2]; 0.375 in experiment [3]; 0.799 in experiment [4]; 1.41 in [5]; 1.61 in experiment [6]. Also, the figures for the composite z-score (in the experiment with Lefty1; in experiment [8]) were 1.41 and 0.844, respectively. Further, the z-score was -1.53 in experiment [7] and 0.304 (inactive) in experiment [9].
Turning to `O=C1NC(=O)C2C1C=CC(C(O)c1ccccc1)N2Nc1ccc(Cl)cc1Cl` (stereo not given), the composite z-score is 1.62 in experiment [1]; 1.16 in experiment [2]; 0.433 in [3]; 0.985 in [4]; 1.28 in experiment [5]; 0.394 in experiment [6]. For the same compound, the composite z-score in the experiment on Lefty1 stood at 1.4; in [8] it was 0.763. For the same compound, the z-score in experiment [7] is -0.0329; in experiment [9] it was -1.44 (inactive).
For `C=CC[C@]1(C(=O)N2CCCCC2)N=C(c2ccc(OCCCO)cc2)O[C@H]1c1ccccc1`, the composite z-score in experiment [1] is 2.2; in experiment [2], 1.19; in [3], 0.702; in experiment [4], 0.928; in experiment [5], 1.3; in experiment [6], -0.165. Further, the composite z-score in the experiment with Lefty1 was -0.395; in [8], 0.676. Moreover, the z-score in experiment [7] was 1.48; in experiment [9], -0.728 (inactive).
As to `O=C1OCCC/C=C\[C@H]2OC34C=CCN(Cc5ccccc5)C(=O)[C@H]3N(CCCCCCO)C(=O)[C@@H]4C12` (stereo not given in full), the composite z-score was 0.727 in experiment [1]; -0.39 in experiment [2]; 0.0123 in experiment [3]; -1.98 in experiment [4]; -1.61 in experiment [5]; -0.929 in experiment [6]. The composite z-score with Lefty1 was -1.55; in experiment [8], -0.513. Moreover, the z-score was 1.59 in experiment [7] and -1.76 (inactive) in experiment [9].
As for `CC[C@@H]1C=C(C(=O)O)[C@H](c2ccco2)N1S(=O)(=O)c1ccc(C)cc1`, the composite z-score was 0.2 in [1]; -0.522 in experiment [2]; 1.32 in [3]; -1.13 in experiment [4]; 1 in [5]; -0.152 in experiment [6]. The results for the composite z-score (in the experiment with Lefty1; in experiment [8]) were -0.165 and 0.839, respectively. In addition, the values for the z-score in experiment [7] and in experiment [9] were -1.09 and 1.09 (inactive), respectively.
For the compound `O=C(NCc1ccccc1)[C@@]1(Cc2ccccc2)N=C(c2ccc(OCCCO)cc2)O[C@H]1c1ccccc1`, the composite z-score in [1] is 1.47; in [2], 1.22; in [3] it was 0.45; in experiment [4] it was 0.866; in experiment [5], 0.368; in experiment [6] it was -0.352. The composite z-score in the experiment with Lefty1 is -0.872; in [8] it was 1.05. Moreover, the z-score was 0.164 in experiment [7] and 0.712 (inactive) in experiment [9].
As to `CN(C)CCCNC(=O)[C@@]1(c2ccc([N+](=O)[O-])cc2)CC(=O)N(C2CCCCC2)[C@@H]1c1ccc(CO)cc1I`, the composite z-score in experiment [1] came to 1.48; in experiment [2] it was 1.23; in [3] it was 0.634; in experiment [4] it was 0.62; in experiment [5], 0.336; in experiment [6] it was 0.225. For the same compound, the composite z-score was 0.0773 in the experiment with Lefty1 and 0.701 in [8]. Besides, the z-score was -2.36 in experiment [7] and -0.907 (inactive) in [9].
Take `COCCOC(=O)N1C(=O)[C@@]2(c3cc(C#CCCO)ccc31)[C@H](C(=O)N1CCN(c3ncccn3)CC1)[C@H]1C(=O)O[C@H](c3ccccc3)[C@H](c3ccccc3)N1[C@@H]2c1ccccc1OCCO`: the composite z-score in experiment [1] was 0.475; in [2], 1.23; in [3] it was 0.868; in [4], 0.972; in [5], 1.35; in experiment [6] it was 0.821. Also, the values for the composite z-score (in the experiment with Lefty1; in experiment [8]) were 0.828 and 1.04, respectively. Besides, the figures for the z-score in experiment [7] and in [9] were -0.778 and 1.23 (inactive), respectively.
As to `Cc1ccc(S[C@]2(C(=O)NCC(C)C)CC(=O)N(Cc3cc(C(F)(F)F)cc(C(F)(F)F)c3)[C@@H]2c2ccc(CO)cc2I)cc1`, the composite z-score was -0.316 in experiment [1]; -1.08 in experiment [2]; -0.55 in [3]; -0.819 in experiment [4]; -1.59 in experiment [5]; -1.1 in experiment [6]. In addition, the composite z-score was -2.21 with Lefty1 and -0.192 in experiment [8]. For the same compound, the figures for the z-score in experiment [7] and in [9] were -0.553 and 0.328 (inactive), respectively.
For the compound `COc1ccc(CCNC(=O)[C@@]2(C)c3ccccc3C(=O)N(Cc3cc(F)cc(C(F)(F)F)c3)[C@H]2c2ccc(CO)cc2)cc1`, the composite z-score in experiment [1] was found to be 0.421; in experiment [2], 0.682; in experiment [3], 0.212; in [4], 0.0066; in experiment [5] it was 0.179; in experiment [6] it was 0.132. Further, the figures for the composite z-score (in the experiment with Lefty1; in experiment [8]) were -0.953 and 0.606, respectively. In addition, the figures for the z-score in experiment [7] and in [9] were -0.233 and -0.947 (inactive), respectively.
`CCCCC=C[C@@H](NC(=O)Oc1cccc(C(F)(F)F)c1)c1ccccc1`: the composite z-score in experiment [1] worked out at 0.291; in experiment [2], 1.21; in experiment [3] it was 0.0053; in experiment [4], 1.01; in experiment [5], 0.572; in experiment [6] it was 1.63. The composite z-score with Lefty1 is -0.0322; in [8] it was 1.15. In addition, the z-score in [7] is -1.68; in experiment [9], 1.52 (inactive).
With `COc1ccc(CCN2C(=O)[C@@]3(Cc4ccccc42)c2ccccc2C(=O)N(Cc2ccccc2C(F)(F)F)[C@H]3c2ccc(CO)cc2)cc1`, the composite z-score in [1] was 0.752; in [2], -0.175; in [3], -0.324; in experiment [4] it was 0.732; in experiment [5] it was 1.12; in experiment [6], 0.83. For the same compound, the results for the composite z-score (in the experiment with Lefty1; in experiment [8]) were 0.541 and 0.461, respectively. The z-score was -0.963 in experiment [7] and 0.642 (inactive) in experiment [9].
With `CC(C)C[C@@H]1NC(=O)[C@@H]2C[C@H](C(=O)NCCCCCN)[C@H](c3cccc(OCCO)c3)N2C1=O`, the composite z-score in experiment [1] is 1.19; in [2], 1.04; in experiment [3], 1.13; in experiment [4], 0.93; in experiment [5], 0.555; in experiment [6], 0.591. The composite z-score with Lefty1 was 0.288; in experiment [8], 1.13. Further, the z-score in [7] is 1.18; in [9], -1.21 (inactive).
